# An excerpt weighted towards active compounds, which were near 3.4% of everything screened.
# PKM2 act: PKM2 (human) enzyme activation. P14618. purified PKM2, Kinase-Glo ATP luminescence, activation; response scale: 0% is enzyme alone, no compound. Potency, µM (titrated, usually from 57.5 µM), for the others: at the highest dose activation, most hits filed as activators. 260,000 tested, 0.34% active. AID 1631; also: % is scaled to controls: 0 for no effect and ±100 for the full control effect; nearly all actives have a fitted effect of over 55% in size
# Target sequence (P14618 whole entry, looked up): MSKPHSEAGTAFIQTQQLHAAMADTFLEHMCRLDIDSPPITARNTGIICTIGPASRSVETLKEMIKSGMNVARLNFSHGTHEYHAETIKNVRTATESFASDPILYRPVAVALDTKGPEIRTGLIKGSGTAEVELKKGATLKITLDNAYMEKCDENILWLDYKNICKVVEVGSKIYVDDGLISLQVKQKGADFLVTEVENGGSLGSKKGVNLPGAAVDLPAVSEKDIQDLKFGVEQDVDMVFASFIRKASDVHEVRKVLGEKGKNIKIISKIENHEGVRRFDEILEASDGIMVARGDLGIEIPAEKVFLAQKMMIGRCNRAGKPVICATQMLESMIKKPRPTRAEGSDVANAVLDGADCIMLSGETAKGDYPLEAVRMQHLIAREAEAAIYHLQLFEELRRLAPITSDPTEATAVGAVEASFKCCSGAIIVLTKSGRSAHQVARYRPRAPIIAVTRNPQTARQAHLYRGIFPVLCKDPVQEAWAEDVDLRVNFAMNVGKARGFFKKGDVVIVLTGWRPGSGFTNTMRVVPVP
#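 Kinase-Glo luminescence reports ATP generated from ADP (0.1 mM) and PEP (0.5 mM) by purified hPK-M2 after 1 h at room temperature, pH 7.2 imidazole buffer; intermediate enzyme activity allows detecting inhibitors and activators.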
# VDR inhibitor: inhibitors of human vitamin D receptor; P11473; VDR-SRC2-3 peptide fluorescence polarization, 2 h; AID 504847; Potency, µM, for inactives: max response, negative = inhibition, usual class: inhibitors; 400,000 tested, 0.93% active; also: % is scaled to controls: 0 for no effect and ±100 for the full control effect
#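 Inhibition of the VDR/SRC2-3 peptide interaction is quantified by fluorescence polarization. Compounds (23 nl, pintool) incubate with the reagents for 2 hours at ambient room temperature.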
# KAT2A inh: blocks human GCN5L2 histone acetyltransferase; 390,000 tested, 0.21% active; Potency, µM (doses to about 58.9 µM), for inactives: at the top dose activity change, negative = inhibition, most hits filed as inhibitors; AID 504327; Q92830; GCN5L2 HAT assay, ThioGlo1 CoA-SH fluorescence; also: % is scaled to controls: 0 for no effect and ±100 for the full control effect
#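 Compounds, pin-transferred from DMSO stocks, meet 20nM GCN5L2 for 15 min before the reaction begins with H3(1-25) peptide (75uM) and acetyl-CoA (70uM). Thiol-reactive ThioGlo1 reports CoA release over 20 min at room temperature.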
# PLK1 PBD inh: blocks phosphopeptide binding to human PLK1 polo-box domain; P53350; Plk1 PBD binding of FITC phosphopeptide, fluorescence polarization; Potency, µM, for inactives: max response, negative = inhibition, actives largely listed as inhibitors; 360,000 tested, 2.8% active; AID 720504; also: series mostly up to about 57 µM; % is scaled to controls: 0 for no effect and ±100 for the full control effect; nearly all actives have a fitted effect of over 65% in size
# GLS inh: inhibitors of human glutaminase (GLS); AID 624170; O94925; Potency, µM (doses to about 45.5 µM), for inactives: top-dose activity change, negative = inhibition, most hits filed as inhibitors; 410,000 tested, 0.21% active; GLS enzymatic activity, qHTS titration; also: % is scaled to controls: 0 for no effect and ±100 for the full control effect
#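 Compounds were pin-transferred onto hKGA, after which L-glutamine (1 mM solution) and a detection mix of glutamate oxidase, HRP and Amplex Red were added. Initial and 30 min RT fluorescence reads were collected.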
# Mito fusion act: blocks mitochondrial division or promotes mitochondrial fusion. S. cerevisiae fusion-defective mutant growth rescue, CellTiterGlo 48 h. Potency, µM (titrated, usually from 46.1 µM), without a hit: at the top dose growth rescue (activation), hits mostly activators. 320,000 tested, 0.23% active; also: % of control where 0% means no effect; nearly all actives have a fitted effect of over 45% in size
#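 Growth-rescue viability read-out: after 48 h at the non-permissive 37C in glycerol/ethanol YPEG, yeast mitochondrial fusion mutants are measured by CellTiterGlo luminescence; compounds (23 nl pinned per well) restoring growth score as division inhibitors or fusion activators.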
# An asterisk follows results filed as active; ? = inconclusive; . = no result shown; [ ] = dose if it differs, or a comment. Calls follow the shape of the dose curve; as a rule, active = well fitted curve in the direction sought with a large enough effect; inconclusive = small, poorly fitted or top-dose-only effect, or another doubt; inactive = no such curve, though single readings can be large; an effect the other way counts as inactive or inconclusive. Potency is read from the fitted curve at half-maximal effect.
SMILES,PKM2 act,VDR inhibitor,KAT2A inh,PLK1 PBD inh,GLS inh,Mito fusion act
COc1cc(/C=C/C(=O)O[C@H]2CC[C@]34C[C@]35CC[C@]3(C)[C@@H]([C@H](C)CCC=C(C)C)CC[C@@]3(C)C5CCC4C2(C)C)ccc1O (stereo partly specified),.,.,.,.,-3%,.
C=CCOC(=O)N[C@@H](CCc1ccccc1)C(C(C)=O)C(C)=O,.,7%,.,.,.,.
CCN1CCN(C(=O)c2ccc3c(c2)N(Cc2cc(C)ccc2C)C(=O)c2ccccc2S3(=O)=O)CC1,.,6%,-7%,.,1%,.
O=[N+]([O-])CC(=Nc1ccc(Cl)cc1)N/N=C\c1oc(O)c2ccccc12,-2%,?,-10%,17µM*,0%,-4%
O=C(Cn1cccc1C(=O)c1ccccc1)NCCc1ccccc1,.,0%,-3%,-17%,1%,4%
Cc1ccccc1N1Cc2ccccc2C1,-5%,-21%,-3%,-5%,6%,1%
O=c1nc(/C=C/c2cccn2-c2ccc([N+](=O)[O-])cc2)cc(C(F)(F)F)[nH]1,-1%,-9%,-27%,?,4%,6%
COc1ccc2c3c(c(=O)oc2c1)C1O[C@](c2ccsc2)(Cc2cc(C#N)ccc21)O3,0%[11.5 µM],.,-12%[12.7 µM],.,.,1%[9.22 µM]
NC(COCc1ccccc1)c1csc(NC(=O)Nc2cccc(Cl)c2)n1 (stereo unspecified),.,.,.,4%,10%,.
COc1nc(C#N)nc(N2CCCCC2)n1,.,-18%,.,.,.,.
CCCN(CCC)S(=O)(=O)c1ccc(N2CCCCS2(=O)=O)cc1,.,-2%,4%,.,-15%,.
CC1(C)N=C(N)N=C(N)N1c1ccc(Cl)cc1,.,.,.,.,-13%,.
CCOC(=O)c1ccc(NC(=O)Cn2c(-c3nonc3N)nc3ccccc32)cc1,19%,?,-5%,21µM*,-19%,1%
Cc1ccc(-n2c(N)c(C(=O)NCc3cccnc3)sc2=S)cc1,-1%,-19%,?,28µM*,-13%,-2%
O=c1ccc(NS(=O)(=O)c2ccccc2Cl)cn1Cc1ccc(Cl)c(Cl)c1,1%,16µM*,-10%,-6%,59%,-1%
CC(CC(=O)N1CCc2ccccc21)S(=O)(=O)c1ccc2c(c1)NC(=O)CO2 (stereo unspecified),.,-9%,-4%,27µM*,9%,6%
CCc1c(C)nc(SCC(=O)N2CCc3ccccc32)[nH]c1=O,3%,.,0%,.,.,-2%
COC(=O)c1ccc(-c2nc(O)c(C)s2)cc1,6%,79µM*,20%,7.5µM*,-15%,-3%
O=C(/C=C/c1cccs1)N1CCN(c2ccc(O)cc2)CC1,0%,0%,-10%,-11%,7.1µM*,-22%
Cc1noc(C)c1C(=O)N1CCC[C@@]2(CCN(c3cccc(-c4ccccc4)c3)C2)C1,.,40µM*,-6%,.,.,.
N#Cc1nc(COc2ccccc2)oc1N1CCC(Cc2ccccc2)CC1,19%,6%,-7%,-3%,0%,-1%
CC(=O)Nc1ccc(S(=O)(=O)N2CCC3(CC2)CC(=O)c2ccccc2O3)cc1,.,-6%,0%,-12%,7%,-1%
CC1=C(C(=O)O)N2C(=O)C(NC(=O)c3ccccc3Cl)C2SC1 (stereo unspecified),.,-4%,0%,?,0%,3%
CCCCN1CC(=O)N2[C@H](c3ccc(OC)cc3)[C@@H]3C(=O)N(CC)C(=O)[C@@H]3[C@]2(Cc2ccccc2)C1=O,1%,7%,1%,-10%,1%,-1%
O=C1c2ccccc2C(Nc2ccc(F)c(Cl)c2)N1Cc1ccco1 (stereo unspecified),28%,89µM*,1%,-27%,-3%,?
SMILES,PKM2 act,VDR inhibitor,KAT2A inh,PLK1 PBD inh,GLS inh,Mito fusion act
CCn1nccc1C(=O)Nc1ccccc1OC,-5%,-1%,-6%,10%,6%,6%
CN(C)S(=O)(=O)c1ccc(Cl)c(NC(=O)COc2ccccc2[N+](=O)[O-])c1,-3%,-27%,-4%,-11%,8%,1%
Cn1c(=O)c2c(nc(NCCNC(=O)c3ccco3)n2Cc2ccccc2)n(C)c1=O,9%,-6%,-9%,1%,6%,7%
CCOC(=O)C1=C(N)Oc2ccc(Br)cc2C1C(C#N)C(=O)OCC (stereo unspecified),.,5.6µM*,-23%,.,.,.
O=C(Nc1ccccc1N1CCN(C(=O)c2ccccc2)CC1)c1cc(Br)ccc1Cl,11%,-8%,-1%,-4%,-12%,11%
O=C(/C=C/c1cccc([N+](=O)[O-])c1)Nc1cc(C(=O)O)cc(C(=O)O)c1,2%,35µM*,-4%,11µM*,?,7%
O=c1c2c(nc3cc(-c4cccc(F)c4)[nH]n13)CCC2,-3%,-11%,-1%,24µM*,12%,-5%
COc1cc(C(c2c(C)[nH][nH]c2=O)c2c(C)[nH][nH]c2=O)cc(Br)c1OC,11%,?,-1%,27µM*,8%,-2%
CC1(OC(=O)c2cccs2)C(=O)C=C2C=C3CCCN3C=C2C1=O (stereo unspecified),1%[11.5 µM],?,-3%,?,16µM*,4%
C/C(CC(C)C)=N\NS(=O)(=O)c1ccc(C)c([N+](=O)[O-])c1,-4%,-21%,-4%,30µM*,3%,8%
O=C(NCc1ccc2c(c1)OCO2)c1ccc(CSCc2ccc(Cl)cc2)o1,6%,?,-9%,-11%,2%,18µM*
CN(C)C(=O)/N=N/C(=O)N(C)C,.,6.3µM*,-9%,.,.,-43%
CCC(C)NC(=O)c1ccc(NC(=O)C2=C(C)OCCS2)cc1 (stereo unspecified),.,-1%,11%,-4%,16%,-6%
CCN(CC)CCn1c(NCc2cc(OC)ccc2OC)nc2ccccc21,3%,?,0%,27µM*,79%,-8%
COc1ccc(-n2ccn(CC(=O)Nc3ccc(C)cc3C)c(=O)c2=O)cc1,.,5%,-1%,.,4%,.
C=CCOC(=O)N[C@H](/C(C(=O)OC)=C(\C)NCc1ccccc1)c1ccc2c(c1)OCO2,.,-1%,.,.,.,.
Cc1ccccc1NC(=O)c1ccc(S(=O)(=O)N2CCCC2)cc1,2%,6%,0%,2%,-12%,2%
CCOc1ccc(CCNC(=O)c2ccc(CS(=O)Cc3cccc(Cl)c3)o2)cc1 (stereo unspecified),.,?,-7%,27µM*,5%,5%
CC(NC(=O)c1c(N)[nH]c(C(=O)c2ccccc2)c1-c1ccccc1Br)c1cccc2ccccc12 (stereo unspecified),.,.,.,-9%,12%,.
COc1ccc(/C=C/C(=O)Nc2c(C(=O)O)[nH]c3ccccc23)cc1OC,-8%,?,3%,27µM*,-5%,1%
Cc1ccccc1-n1c(N)c(C(=O)Nc2ccc(F)cc2)sc1=S,-29%,-7%,1%,?,0%,-4%
